UBC9 SUMO inh: blocks human SUMOylation mediated by UBC9; P63279; HTRF SUMOylation assay, SAE1/SAE2 + UBC9, in vitro; inhibition, % at 35 µM; 290,000 compounds, 0.36% hits; in the data active = inhibition above about 50%, passing the limit was not always enough; inconclusive = no clear call, values can overlap the other calls
PfM18AAP inh-1: PfM18AAP enzyme inhibition; AID 1822; 290,000 compounds, 1.2% hits; inhibition, % at 7.35 µM; recombinant PfM18AAP, H-Glu-NHMec fluorogenic cleavage;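 active = inhibition above the campaign mean inhibition over all tested compounds plus 3 SD, cut at about 28% in these data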;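 note: 0% = plate median of test compound wells and 100% = 2 mM ZnCl2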
G6PDH counter: inhibits Leuconostoc G6PDH, flagging false hits in G6PDH-based assays | Purified L. mesenteroides G6PDH, diaphorase/resazurin coupled fluorescence, 45 min | AID 1020 | inhibition, % at 5 µM | 200,000 compounds, 0.12% hits; in the data active = inhibition above about 50%
PHOSPHO1 block: blocks human PHOSPHO1 phosphatase activity; Q8TCT1; 290,000 compounds, 1.1% hits; inhibition, % at 13.3 µM; recombinant PHOSPHO1, absorbance phosphatase assay; AID 1565; in the data active = inhibition above about 60%
HDAC3 inhib: inhibitors of human histone deacetylase 3; O15379; inhibition, % at 8.3 µM; AID 2718; 320,000 compounds, 0.15% hits; recombinant HDAC3, fluorogenic peptide/trypsin coupled, fluorescence; in the data active = inhibition above about 26%, passing the limit was not always enough; inconclusive = no clear call, values can overlap the other calls
p97 inhibitor: inhibitors of human p97 ATPase | P55072 | recombinant p97 ATPase, Kinase-Glo ATP luminescence, 3 h | inhibition, % at 8 µM | 220,000 compounds, 0.42% hits | AID 1481; in the data active = inhibition above about 15%;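 note: 0% = DMSO vehicle and 100% = wells lacking enzyme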
PfM18AAP inh-2: confirmation of Plasmodium falciparum M18 aspartyl aminopeptidase inhibitors; inhibition, % at 7.35 µM; AID 2170; recombinant PfM18AAP, H-Glu-NHMec fluorogenic cleavage; shares compounds with PfM18AAP inh-1; 2,400 compounds, 28% hits;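 active = mean inhibition over replicate wells above the hit cutoff set for the earlier primary screen, cut at about 29% in these data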;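 note: 0% = median of test compound wells and 100% = 2 mM ZnCl2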
CTSL1 counter: Cathepsin L (human) inhibition, confirmation | shares compounds with PfM18AAP inh-1 | purified cathepsin L1, Z-Leu-Arg-MCA fluorescence | inhibition, % at 5.96 µM | 2,400 tested, under 10 active | AID 2178;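 active = average inhibition across replicates above the hit cutoff set in the earlier primary screen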;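 note: 0% = median of test compound wells and 100% = Z-Phe-Ala-diazomethylketone 1 µM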
Target sequence (P07711 whole entry, looked up): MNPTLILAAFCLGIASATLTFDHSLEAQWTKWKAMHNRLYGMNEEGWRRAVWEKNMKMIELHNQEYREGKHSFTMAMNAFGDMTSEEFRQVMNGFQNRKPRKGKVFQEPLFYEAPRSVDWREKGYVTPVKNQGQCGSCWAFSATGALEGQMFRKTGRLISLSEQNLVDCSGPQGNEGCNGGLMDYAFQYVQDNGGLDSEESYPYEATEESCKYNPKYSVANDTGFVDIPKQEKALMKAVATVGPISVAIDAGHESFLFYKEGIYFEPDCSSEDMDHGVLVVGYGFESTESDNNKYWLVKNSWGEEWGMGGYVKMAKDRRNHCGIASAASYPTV
The depositor's hits bear a star; ? = inconclusive; nt = no result given. Compounds with a hit are over-represented: about 2.5% of the library has one in this group of screens.

SMILES	UBC9 SUMO inh	PfM18AAP inh-1	G6PDH counter	PHOSPHO1 block	HDAC3 inhib	p97 inhibitor	PfM18AAP inh-2	CTSL1 counter
Cc1cc(C(=O)CSc2nc(N)cc(N)n2)c(C)n1C1CC1	51*	36*	7	-15	-2	10	-15	2
N#CC[C@H](Cc1ccccc1)N1CCN(CCc2ccccc2)CCC1=O	7	33*	nt	-2	-11	nt	-54	3
COc1cc(/C=C/C(=O)c2c(O)cc(C)oc2=O)cc(OC)c1O	16	42*	10	80*	8	-5	-16	-2
CCNC(=S)NNc1nc(N2CCOCC2)nc(N2CCOCC2)n1	16	47*	6	-10	6	-7	30*	-1
COc1ccc(-n2cc(-c3ccccc3)[nH]c2=S)cc1	5	44*	-13	-6	-4	-2	33*	2
Cc1ccc[n+](CC(=O)Nc2ccc(C)c(C)c2)c1	3	6	nt	4	-4	nt	nt	nt
Cc1nc2ccc(S(=O)(=O)NCC(=O)NC(C)c3ccccc3)cc2s1 (centres undefined)	6	33*	6	-4	0	3	-31	3
CCOC(=O)NC1(NCC(C)C)Oc2ccccc2O1	-24	66*	9	19	2	0	34*	1
O=C(O)CN1C(=O)C(=O)N(Cc2ccc(Cl)c(Cl)c2)C1=O	18	-6	nt	2	5	nt	nt	nt
CN(CC(=O)Nc1c(Cl)cccc1Cl)C(=O)CCNS(=O)(=O)c1ccccc1C(F)(F)F	nt	nt	nt	nt	-3	nt	nt	nt
Cn1c(SCC(=O)c2ccc(O)c(O)c2)nnc1-c1cccs1	16	46*	nt	62*	3	9	8	0
O=C(CCN1C(=O)/C(=C/c2ccccc2Cl)SC1=S)NCCc1ccc(O)cc1	6	-7	nt	45	3	nt	nt	nt
Cc1ccsc1-c1n[nH]c(=S)n1CC(C)C	6	34*	-3	7	0	-3	-13	5
NC(=S)Nc1cccc2cccnc12	-22	32*	4	-92	3	3	1	2
COC(=O)c1ccccc1NC(=O)c1cc2nc(C3CC3)cc(C(F)(F)F)n2n1	-1	-5	0	-32	1	1	nt	nt
O=C(CSc1nnc(C2CC2)n1Cc1ccccc1)N1CCNC1=O	nt	nt	nt	nt	-2	nt	nt	nt
Cc1cc(N2CCOCC2)nc2ccc(NC(=O)CCC(=O)N3CCN(c4cccc(C(F)(F)F)c4)CC3)cc12	-27	25	nt	44	-6	nt	nt	nt
CC[n+]1c(/C=C(\C)SC)sc2ccccc21	1	44*	10	24	nt	-7	-25	4
CCc1ccc(C(=O)NNc2ccc(S(N)(=O)=O)cc2)cc1	10	35*	nt	37	-4	3	-10	1
BrC(=C\c1ccccc1)/C=N/n1cnnc1	5	68*	14	28	nt	3	61*	4
O=C(NCc1cccnc1)C(=O)Nc1cc2c3c(c1)CC(=O)N3CCC2	nt	nt	nt	nt	7	nt	nt	nt
CN(c1ccccc1)c1ccc(/C=N/NC(=O)CC#N)cc1	-11	36*	4	-9	-9	4	-33	9
Cc1ccc(C(=O)COC(=O)CN2C(=O)C3C4CC(C(Br)C4Br)C3C2=O)cc1 (centres undefined)	3	2	nt	2	6	nt	nt	nt
Cc1ccnc(SCC(=O)NC2CC2)n1	16	-1	nt	22	-1	nt	nt	nt
Cc1ccc(NC(=O)CSc2nnc(-c3cccs3)n2Cc2ccco2)cc1	-23	-2	-1	20	3	-7	nt	nt
CCN(CC(=O)NCc1ccco1)S(=O)(=O)c1ccc(OC)cc1	nt	nt	nt	nt	-4	nt	nt	nt
O=C(NC(=S)NNC(=O)c1ccccc1O)c1ccco1	-17	33*	6	16	8	-4	30*	2
O=C(N/N=C/c1ccc(O)c(O)c1)c1cc(-c2ccccc2)nc2ccccc12	-9	61*	nt	nt	-2	nt	48*	-5
O=C(NCCc1ccc(O)c(O)c1)C1COc2ccccc2O1 (centres undefined)	-7	80*	nt	35	6	nt	62*	1

Compound activity (PubChem BioAssay)
